Hits are enriched below; roughly 2.2% of the tested compounds scored in any of these assays.
PvdQ acylase – P. aeruginosa PvdQ acylase inhibitors, primary screen, biochemical, fluorescence, plate reader and imaging, single point; PvdQ acylase [Pseudomonas aeruginosa LESB58]; purified PvdQ acylase; inhibition, % at 10 µM; 340,000 compounds, 0.063% hits; AID 488965, 2010; in the data active means inhibition above about 30%, passing the limit was not always enough; inconclusive means no clear call, values can overlap the other calls;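 further: 0% = vehicle neutral wells and 100% = reference inhibitor wells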
miR-122 sensor – miR-122 Renilla sensor signal increase in Huh7, primary screen, miR-122 inhibitor project, cell-based, single point, plate reader; AID 602342, 2012; 340,000 compounds, 0.3% hits; Huh7 miR-122 Renilla luciferase sensor, 48 h; neutral wells = 0, positive control = 100; activation (reporter increase), % at 12.5 µM;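 active means mean replicate activation score at least 90 and every replicate individually at or above 90; inconclusive means only one of the two criteria met; inactive means neither criterion met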;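 further: higher luciferase means less miR-122 activity so hits act as miR-122 inhibitors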
DENV2 CPE – inhibitors of DENV2 cytopathic effect, primary screen, cell-based, plate reader, single concentration. DENV2-infected cells, cytopathic effect rescue. CPE inhibition, % at 9.99 µM. 350,000 compounds, 1.7% hits. AID 651640, 2012; in the data active means CPE inhibition above about 20%, passing the limit was not always enough; inconclusive means no clear call, values can overlap the other calls; tested in BHK-21 cells;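 further: 0% = median of neutral control wells and 100% = median of positive control wells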
PGC1a acetyl inh – inhibitors of PGC1a acetylation signal, primary screen, cell-based, U2OS, AlphaScreen, inhibitor mode; 350,000 compounds, 0.17% hits; AID 651687, 2012; AlphaScreen anti-acetyl-lysine; with virally co-expressed GCN5 acetyltransferase; inhibition, % at 15.6 µM;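 active means every replicate shows inhibition of at least 40%; inconclusive means mean inhibition at least 40% but some replicate below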;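 further: 0% = neutral control wells and 100% = positive control wells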
Statin myotox sup – suppressors of statin myotoxicity in C2C12 myotubes, primary screen, cell-based, single point, plate reader; C2C12 myotubes + simvastatin, ATP luminescence, 48 h; scaled: DMSO 0, geranylgeraniol control 100; rescue of ATP level, % at 7.49 µM; 330,000 compounds, 0.78% hits; AID 602340, 2012;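 active means mean ATP rescue above about 67%, or every replicate alone reaching that limit, limit read from the data, passing the limit was not always enough; inconclusive means no clear call, values can overlap the other calls; inactive means mean under the limit and some replicate under it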;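 further: myotubes were challenged with 10 µM simvastatin during compound exposure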
* marks the source's active call; other numbers are inactive results; ? = inconclusive; · = not tested or not shown; [ ] = remark or other dose.

SMILES | PvdQ acylase | miR-122 sensor | DENV2 CPE | PGC1a acetyl inh | Statin myotox sup
CCC(=O)N1CCCCN2[C@H](CO)[C@@H](c3ccc(-c4ccc(F)cc4)cc3)[C@H]2C1 | · | 5.2[16.7 µM] | 31.1* | 0.6 | -9.7
O=c1[nH]ncc2c3ccccc3n(Cc3ccccc3)c12 | -14.2 | 4.5 | · | -2.7 | 107.6*
CCCNC(=O)C[C@@H]1CC[C@H]2[C@H](COc3ccc(NC(=O)Cc4ccccc4)cc3C(=O)N2C)O1 | · | 26.0[16.7 µM] | 1.5 | 7.2 | 9.8
Cc1onc(-c2ccccc2)c1C(=O)NN=Cc1cc(Cl)cc(Cl)c1O | · | · | -6.4 | · | ·
CCOc1ccc(CSC(CC(=O)O)C(=O)O)cc1 (centres undefined) | 11.3 | -7.3 | · | -2.7 | 102.6*
O=S(=O)(NC1CCN(Cc2ccc(OCCO)cc2)CC1)c1cc(C(F)(F)F)ccc1Cl | · | · | 28.9* | -7.1 | ·
CO[C@@H]1CN(C)C(=O)c2cc(NC(C)=O)ccc2OC[C@H](C)N(C(=O)C2CCOCC2)C[C@H]1C | · | · | -1.8 | 5.7 | -12.6
Cc1ccc(OCC(=O)NC2CCSc3ccccc32)cc1 (centres undefined) | -21.9 | 7.2 | 25.8* | · | 2.3
CCC(=O)N(C)C[C@@H]1[C@H](c2ccc(-c3cccnc3)cc2)[C@H](CO)N1C(C)=O | · | 0.0[16.7 µM] | -3.9 | 10.3 | 13.7
COC(=O)c1c(C(=O)OC)c2cc(C)ccn2c1Cl | -11.9 | -0.6 | · | 8.7 | 100.7*
O=C(N[C@H]1CC[C@H](CCNS(=O)(=O)Cc2ccccc2)O[C@H]1CO)c1ccccc1F | · | 5.5[16.7 µM] | -1.5 | -9.1 | 0.5
CCCNC(=O)N(C)C[C@H]1Oc2cc(C#CCN(C)C)ccc2S(=O)(=O)N([C@H](C)CO)C[C@H]1C | · | 9.5[16.7 µM] | -1.4 | 2.3 | -1.7
Cc1c(C(=O)OCC(C)(C)CN(C)C)oc2ccccc12 | -13.7 | 4.0 | · | 2.2 | 95.5*
CC1(c2nnnn2Cc2ccccc2)CCC(=O)N1CCCn1ccnc1 (centres undefined) | · | · | 26.1* | · | ·
COc1cccc(-c2ccc3n(c2=O)C[C@H]2[C@H](CO)[C@@H](C(=O)NCC4CC4)N(C(=O)NC(C)C)[C@@H]32)c1 | · | -4.3[16.7 µM] | 8.3 | · | -0.8
COc1cccc(C2Oc3ccccc3C3CC(c4cccs4)=NN32)c1 (centres undefined) | · | 6.9 | 81.2* | -7.6 | ·
C[C@@H]1CN([C@@H](C)CO)C(=O)Cc2cc(N(C)C)ccc2O[C@H]1CN(C)Cc1ccc(C(=O)Nc2ccccc2N)cc1 | · | 113.2*[16.7 µM] | -8.2 | -8.0 | 38.9
CC(=O)c1c(C(C)=O)c(C)n(Cc2ccc(Cl)cc2)c1C | -15.5 | -17.2 | · | 4.5 | 144.3*
CCOC(=O)C1CN(S(=O)(=O)c2ccccc2)c2cc(S(=O)(=O)CC)ccc2O1 (centres undefined) | -7.7 | -5.0 | · | 49.7* | -1.2
N#C[C@@H]1[C@H](c2ccccc2C2=CCCC2)[C@H](CO)N1C(=O)C1CCCC1 | · | · | -2.5 | 4.0 | ·
COc1ccc2c3c(n(C)c2c1)[C@H](CO)N(C(=O)CN(C)C)CC31CN(Cc2cccnc2)C1 | · | · | -9.6 | -4.9 | ·
COC(=O)C1=C(C)N(Cc2ccccc2)C(=NCC(C)C)N[C@H]1c1cccc(F)c1 | 6.5 | -3.1 | 25.1* | -31.5 | -35.6
C[C@@H]1CN([C@@H](C)CO)C(=O)c2cc(NC(=O)CCCCCC(=O)Nc3ccccc3N)ccc2O[C@@H]1CN(C)Cc1ccc2c(c1)OCO2 | · | · | 20.5* | 9.2 | ·
COc1cccc(OC)c1Nc1nc(C)nc2c1nnn2Cc1ccccc1Cl | -13.8 | -0.6 | 60.3* | 2.9 | 1.8
Cc1ccccc1S(=O)(=O)NC(=O)C1(C)CCN1C(=O)CC(c1ccccc1)c1ccccc1 (centres undefined) | · | 48.4 | 38.4* | -2.9 | 0.3
SMILES | PvdQ acylase | miR-122 sensor | DENV2 CPE | PGC1a acetyl inh | Statin myotox sup
COC(=O)c1c(NC(=O)C(C)(C)C)sc2c1C(C(=O)OC)CC2 (centres undefined) | -7.0 | 1.8 | · | -1.4 | ·
CC(C)NC(=O)N(C)C[C@H]1OCCCC[C@H](C)Oc2ccc(NC(=O)Cc3ccccc3)cc2C(=O)N([C@H](C)CO)C[C@H]1C | · | 1.0[16.7 µM] | 0.7 | 5.4 | ·
Cc1ccccc1-n1nnnc1SCC(N)=O | 3.6 | -1.6 | · | 1.5 | 6.4
CCOc1ccc(-c2cccc(NS(=O)(=O)c3cc([N+](=O)[O-])ccc3C)c2)nn1 | -3.7 | 130.5* | 6.6 | · | 7.9
O=C(Cc1ccccn1)NCC[C@H]1CC[C@@H](NC(=O)c2ccccc2F)[C@@H](CO)O1 | · | · | 40.2* | 0.7 | 1.7
COc1ccc(NC(=O)Nc2ccc3c(c2)C(=O)N([C@@H](C)CO)C[C@H](C)[C@@H](CN(C)S(=O)(=O)c2ccc(OC)cc2)O3)cc1 | · | -10.6[16.7 µM] | -2.1 | 2.4 | -10.8
O=[N+]([O-])c1cccc2c(S(=O)(=O)N3CCCCC3)cccc12 | 2.3 | · | 53.1* | · | -10.7
CCCN(C)C[C@@H]1OCCCC[C@@H](C)Oc2ccc(NS(=O)(=O)c3cn(C)cn3)cc2C(=O)N([C@@H](C)CO)C[C@@H]1C | · | 8.2[16.7 µM] | 2.9 | 0.0 | 7.6
C[C@@H]1CN([C@@H](C)CO)C(=O)Cc2cc(NC(=O)Nc3cccc4ccccc34)ccc2O[C@@H]1CN(C)C(=O)Nc1cccc2ccccc12 | · | 41.2[16.7 µM] | -4.2 | -3.3 | 0.8
CC(=O)c1ccc(OCC(O)CN2CCN(Cc3ccccc3)CC2)cc1 (centres undefined) | 2.8 | 2.2 | · | -0.6 | 8.6
C[C@H]1CN([C@@H](C)CO)C(=O)CCCn2cc(nn2)CO[C@@H]1CN(C)Cc1ccc(C(F)(F)F)cc1 | · | -1.7[16.7 µM] | 7.9 | -0.8 | -1.9
COc1ccc(Cc2c(-c3ccccc3)nc3c(C)cc(Br)cn23)c(C)c1 | · | 2.3 | -9.2 | -7.5 | 52.9
Cc1ccc(NS(=O)(=O)c2ccc(C(=O)NCCCN3CCCC3=O)cc2)cc1C | -4.7 | · | 0.5 | · | 11.0
CCCNC(=O)N1[C@H](CO)[C@@H]2c3ccccc3N(C(=O)CC)C[C@@H]21 | · | 8.3[16.7 µM] | 15.0 | -2.1 | -5.8
O=C(c1ccc(Cl)cc1)C(CN1CCCC1)c1ccccc1 (centres undefined) | -13.6 | 6.7 | -17.1 | · | -32.8
Cc1ccc(S(=O)(=O)Nc2ccc(-n3cnnn3)cc2)cc1 | 7.7 | · | -6.1 | · | -2.5

Source: PubChem (Broad Institute)
